# PubChem BioAssay AID1578 (Sanford-Burnham Center for Chemical Genomics, 2009)
# Hit rate of the full screen: of about 290,000 compounds, about 3,000 (1%) were called active. No stated cut-off is given here; in the data, active means inhibition mostly above about 36% (no sharp cut-off); inactive means mostly below about 34%. Only a selection was taken, and actives are over-represented in it overall.
# Assay: inhibition of NOD1-driven NF-kB reporter – cell-based, luminescence, uHTS, primary screen (AID 1578);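 further: HEK-293T reporter cells stimulated with the NOD1 agonist gamma-tri-DAP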
# Conditions: NOD1-driven NF-kB luciferase reporter cells, at 4 µM, hits give high values
row,Structure (SMILES),inhibition
1,Cc1ccc(C)c(NC(=O)COC(=O)c2cccc3c2C(=O)c2ccccc2C3=O)c1,16.2% (inactive)
2,COC(=O)c1cn(CCOc2ccccc2)c2ccccc12,-11.9% (inactive)
3,O=C(NNC1=C(C(=O)C(F)(F)F)CCC1)c1ccc(Cl)cc1,19.2% (inactive)
4,CCc1nc(SCc2ccccc2C#N)n[nH]1,-30.4% (inactive)
5,Cc1ccc(S(=O)(=O)C(CCC(=O)c2ccc(Cl)cc2)C(N)=O)cc1 (configuration not stated),9.7% (inactive)
6,c1cc2c(cc1C1=NNC(=NC3CC3)SC1)OCCO2,96.6% (active)
7,O=C(N/N=C/c1ccoc1)c1ccccc1,20.3% (inactive)
8,Cc1ccc(-n2cc(C(=O)O)c(=O)cc2C)c(C)c1,-25.8% (inactive)
9,CNC(=S)N/N=C/c1cc(Br)cc(Br)c1O,73.9% (active)
10,N#C/C(=C\c1ccc([N+](=O)[O-])cc1)c1nc(C2CC2)cs1,-14.9% (inactive)
11,CC(=O)Nc1cc2c(ccc3ccccc32)oc1=O,-21.7% (inactive)
12,COC(=O)/C(=C\c1ccc(O)cc1)c1nc2ccccc2[nH]1,-44.4% (inactive)
13,Cc1cccc(C)c1NC(=O)CCCSc1nnnn1C,-22.8% (inactive)
14,CC(CC(=O)c1cccs1)CC(=O)c1cccs1,-14.5% (inactive)
15,Cc1ccccc1CSCCNC(=O)CCSc1ccccc1,71.3% (active)
16,COc1cc(CNc2cccc(C(=O)O)c2)cc(Br)c1OCC(=O)NC(C)(C)C,94.3% (active)
17,CC(=O)n1cc([C@@H]2C=C(C(=O)NCc3ccccc3)O[C@H](OCc3ccc(CO)cc3)C2)c2ccccc21,-7.1% (inactive)
18,O=C(Nc1ccc(Nc2ccccc2)cc1)C(Cl)Cl,-5.4% (inactive)
19,Cc1nnc(Nc2ccc(Cl)cc2)n(N)c1=O,-7% (inactive)
20,COc1ccc(/C=C/C(=O)Nc2cc(C)nn2-c2nc3ccccc3[nH]2)cc1,17.4% (inactive)
21,O=C(CSCCSCC(=O)c1ccco1)c1ccco1,-26.9% (inactive)

row,Structure (SMILES),inhibition
1,CCN1/C(=C\C(C)=O)Sc2ccc(OC)cc21,16.9% (inactive)
2,CCc1nc(NCc2ccc3c(c2)OCO3)c2oc3ccccc3c2n1,23.2% (inactive)
3,Cc1cc(C)[n+](-c2ccc(C(C)C)cc2)c2[nH]c(=O)[nH]c(=O)c12,-20.8% (inactive)
4,O=C(O)c1ccc(-n2cc(-c3cc4ccccc4oc3=O)[nH]c2=S)cc1,-7.2% (inactive)
5,CCOC(=O)COn1c(=O)c(-c2ccccc2)[n+]([O-])c2ccccc21,0.2% (inactive)
6,N#C/C(=C\C=C\c1ccccc1[N+](=O)[O-])C(=O)NCc1ccccc1,97.3% (active)
7,COc1cccc(-c2nc(C(=O)NCC3CCCO3)cc3c2[nH]c2ccccc23)c1 (configuration not stated),51.4% (inactive)
8,CCOC(=O)C1=C(C)N=C2c3ccccc3C(=O)C2C1c1ccc(C)cc1 (configuration not stated),44.1% (inactive)
9,CCCOc1c(Br)cc(/C=N/O)cc1OC,6% (inactive)
10,COc1ccc(OC)c(/C=C/C(=O)N2C(=O)c3cccc(N)c3C2=O)c1,88.6% (active)
11,CCOC(=O)c1sc(N(Cc2ccccc2)C(=O)CCl)nc1C,28.7% (active)
12,c1ccc(-c2csc3ncnc(NCC4COc5ccccc5O4)c23)cc1 (configuration not stated),75.2% (active)
13,O=C(NCc1ccco1)C(c1ccccc1F)N(CC1CCCO1)C(=O)Cn1nnc2ccccc21 (configuration not stated),-7% (inactive)
14,O=C(CCl)N(c1ccccc1)C1CCCCC1,34.4% (inactive)
15,CCOc1ccc(S(=O)(=O)N2CCCC(C(=O)N3CCN(CC)CC3)C2)cc1Cl (configuration not stated),-13.6% (inactive)
16,Cc1nc(N2CCN(c3ccccc3)CC2)[nH]c(=O)c1Cc1ccccc1,8.4% (inactive)
17,CCCCCCc1cc2cc(C(=O)Nc3ccccc3)c(=O)oc2cc1O,34.1% (inactive)
18,COc1ccccc1/C=C(/C(=O)OCC(N)=O)c1ccccc1,0.8% (inactive)
19,Clc1ccc(/C=C/c2ncc[nH]2)c(Cl)c1,-2% (inactive)
20,CCC(C)C(NC(=O)CCC(=O)OCC(=O)[C@@]1(O)CCC2[C@@H]3CCC4=CC(=O)C=C[C@]4(C)C3[C@@H](O)C[C@@]21C)C(=O)O (some centres not stated),-4.9% (inactive)
21,CC(NC(=O)C1CC=CCC1C(=O)O)C1CC2CCC1C2 (configuration not stated),-30.7% (inactive)

row,Structure (SMILES),inhibition
1,COc1ccc(OCCC(=O)N2CCOCC2)cc1,-24% (inactive)
2,O=C(CCCc1ccccc1)NCCCc1ccccc1,-23.7% (inactive)
3,CCn1c2ccccc2c2cc(/C=N/NC(=O)c3ccc(O)cc3)ccc21,32.8% (inactive)
4,Cc1cccc(C)c1OCc1cc(C(=O)N2CCC(c3ccncc3)CC2)no1,6.6% (inactive)
5,CCOC(=O)c1ccc(N2C(=O)CC(C)(CC)CC2=O)cc1,-5% (inactive)
6,COc1cccc(COc2ccccc2C2Nc3ccc(Br)cc3C(=O)N2NC(=O)c2ccncc2)c1 (configuration not stated),9.7% (inactive)
7,CC(C)[C@H](NC(=O)C1CCN(S(=O)(=O)c2ccccc2)CC1)C(=O)NCc1ccccn1,-25.4% (inactive)
8,FC(F)(F)c1cc(-c2ccccc2)nc(N2CCCCCC2)n1,37.9% (active)
9,CCCn1c(C)nc2cc(Cl)c(N3CCN(c4nc(-c5ccc(C)cc5)cs4)CC3)cc21,23.3% (inactive)
10,CO/N=C/c1ccc(N2CCCC2)c([N+](=O)[O-])c1,-21.4% (inactive)
11,O=C(COC(=O)C1CC2C=CC1C2)Nc1cccc(S(=O)(=O)N2CCCCC2)c1 (configuration not stated),-18.1% (inactive)
12,C(=N\Nc1nc2ccccc2[nH]1)/c1ccccc1,-71.3% (inactive)
13,CC(C)C(=O)NC(NC1CCS(=O)(=O)C1)C(Cl)(Cl)Cl (configuration not stated),-26.8% (inactive)
14,COC(=O)C(C)(C)ONC(=O)Nc1ccc([N+](=O)[O-])cc1,-7% (inactive)
15,Cc1csc(NC(=O)c2ccc(C(=O)Nc3nc(C)cs3)cc2)n1,2.7% (inactive)
16,Cn1c(O)c(C=Nc2ccc(N3CCOCC3)cc2)c(=O)n(C)c1=S,-14.6% (inactive)
17,O=C(Nc1nc2ccccc2[nH]1)c1ccccc1F,77.3% (active)
18,O=C(Cc1ccccc1)NCc1ccc(-n2cccc2)cc1,48.6% (active)
19,COc1ccc(CCNC(=O)c2cc(C)oc2C)cc1,-16% (inactive)
20,CN1CCN(CC(O)COCCOc2ccc(Br)cc2)CC1 (configuration not stated),-26% (inactive)
